system: RARb:RXRa (NR concentration 270 nM, RXRa partner concentration 90 nM); assay: PBM binding z-score (relative to random genomic background probes); higher = stronger binding; sequences stand for … in GC…GCGATTGACAGCGTAGAATGAAGG
Outline: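 On custom Agilent 4×180K arrays, double-stranded probes with 34-nt variable regions carried direct-repeat seeds, single-nucleotide variants, half-site ablations or random human genomic background. Ligand-free nuclear receptor dimers were applied for 1 h, and binding was read with antibodies against each partner (one per run). Binding z-scores come from regression-normalized fluorescence, with the random background probes as reference.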

Sequence	PBM binding z-score
TAGCCTAGGTCATGGGCCAGTAGACCACGCGAAC	3.92
ATCGAAAGGTCGAGGTGATTATAGAGAAAGGGAA	4.2
CTCGAAAGGTCGGTAGAGGTGAGTATACGGATAA	3.13
CCTAGTAGGCCAGGGTCACTCAAGCATTTCGCTT	2.65
CCTTACGGGTCACTCCAGGCTATAGCATCGGAGT	3.51
CGAACTAGGTCAAGGTCAGTGAATCTCCGCACGC	4.86
AGAACGAGGGCACGCTGAGTTCATAGCAGAGTAG	3.2
GCCACTGGGGCATCAGCAGGTTACCATAACTTAA	0.955
ACTAGTTGGTCAGCTGAGATCACACACAATTCGG	0.946
ATTTACGGGTCAACGAGGTTATAGCACGCGTATA	4.48
TAGCCTAGGTCATTGGGCAAGTATAGTACGCATC	3.66
TCTCGGAGTACACGAAGGTCAGAGCTTTCCAGAG	2.58
AGAACGAGGGCACGGTGAGTTGATAGCAGAGTAG	2.75
TCAAGCAGGCCAGAGGGTCACTCAAGAGGTACGG	2.51
CAAACTAGGTCACAGAGGCCAAAGTCCGTGCGTA	4.23
CGTCAAAGTACAACTAAGGTAACGTAAAGCACGC	1.34
TCTTGTAGATCAAGCAGGTTAAGAAAGCCTGAGT	0.228
TCATATAGGTAATACAGGTAAAAGTCGGCATCTA	0.572
AATACAGGGTCACTAGGCCAGAATAGGTACGAAT	4.27
CGAACTAGGTCATTGACAGGAGAGTGAATAGTAA	3.65
ATATGTAGGTTGTCGGGTCATTCAGTTTGCGCAT	2.08
TAGCCTGGGTCATGGGCCAGTATACCACGCGAAC	3.26
